Mcl-1 Bim block – inhibitors of Bim-Mcl-1 interaction, human | Q07820 | AID 1009 | inhibition, % at 10 µM | actives 0.1% (n = 190,000) | Bead-based flow cytometry, Bim peptide-Mcl-1 binding; in the data active means inhibition above about 40%;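 further: 0% = no compound tracer wells and 100% = peptide blocker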
14-3-3 Bad PPI – disrupts binding of bovine 14-3-3 zeta to phospho-Bad peptide; P63103; TR-FRET 14-3-3zeta/Dy647-pBad peptide displacement, 1 h; inhibition, % at 21.7 µM; actives 0.71% (n = 220,000);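 active means inhibition above about 70%, limit read from the data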;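 further: 0% = full 14-3-3 plus peptide FRET controls and 100% = background without 14-3-3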
Target sequence (P63103 whole entry, looked up): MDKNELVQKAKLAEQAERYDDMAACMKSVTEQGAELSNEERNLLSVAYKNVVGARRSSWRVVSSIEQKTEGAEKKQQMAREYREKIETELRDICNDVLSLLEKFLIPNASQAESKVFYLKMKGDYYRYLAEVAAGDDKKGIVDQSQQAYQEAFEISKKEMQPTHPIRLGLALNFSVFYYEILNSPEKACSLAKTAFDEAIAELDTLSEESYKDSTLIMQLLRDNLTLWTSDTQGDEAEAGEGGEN
Mcl1-Bid inh – disrupts binding of human Mcl-1 to Bid peptide | actives 0.97% (n = 220,000) | TR-FRET Mcl-1/Bid-Dy647 peptide binding, 1536-well | inhibition, % at 21.7 µM | AID 1021 | Q07820;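 active means compounds that cut the binding signal by more than half at the single screening dose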;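 further: His-tagged Mcl-1 with europium anti-His antibody binding Bid BH3 peptide; 0% = Mcl-1 plus peptide wells and 100% = peptide-only wells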
eIF4E 4G PPI – inhibitors of eIF4E and eIF4G interaction in translation initiation; P63073+Q04637; TR-FRET eIF4E-eIF4GI(517-606) binding, 2 h; inhibition, % at 21.7 µM; actives 0.37% (n = 220,000); AID 782;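 active means inhibition above about 30%, limit read from the data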;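 further: 0% = full FRET control wells and 100% = background wells lacking eIF4GI fragment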
Mcl1 Noxa PPI – Mcl-1/Noxa interaction inhibition. TR-FRET Mcl-1/Noxa peptide binding, 2 h. actives 1.5% (n = 220,000). Q07820. inhibition, % at 21.7 µM;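 active means compounds that cut the protein-peptide binding signal by more than 50% relative to plate controls in a single-dose test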;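 further: His-tagged Mcl-1 with rhodamine Noxa BH3 peptide and terbium anti-His antibody; 0% = Mcl-1 plus Noxa peptide wells and 100% = peptide-only wells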
Pf gametocyte – inhibitors of late stage P. falciparum gametocyte viability; P. falciparum stage V gametocytes, ATP luminescence, 24 h; inhibition, % at 10.9 µM; actives 0.065% (n = 150,000); AID 743093;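 active means inhibition above the mean plus 3 SD of compounds within the control limits, set per campaign, cut at about 38% in these data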;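 further: 0% = DMSO wells and 100% = medium only without gametocytes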
The depositor's hits bear a star; nt = not tested or not shown; [ ] = another dose, or the depositor's remark. This is a sample that favours compounds with a hit; in the whole collection about 2.7% have one here.

SMILES | Mcl-1 Bim block | 14-3-3 Bad PPI | Mcl1-Bid inh | eIF4E 4G PPI | Mcl1 Noxa PPI | Pf gametocyte
O=C(O)C(O)Cc1c[nH]c2ccccc12 (configuration not stated) | -3.0 | 3.3 | 0.6 | -2.0 | 24.9 | nt
O=C(CNc1cccc2ccccc12)N/N=C/C=C/c1ccco1 | -1.0 | 1.2 | -29.8 | 3.0 | 20.4 | -13.4
O=C(O)C(Cc1ccccc1)N1C(=O)/C(=C/c2ccccc2)SC1=S (configuration not stated) | -5.0 | -1.0 | 17.4 | 13.3 | 20.8 | 2.8
O=C(c1ccccc1)c1ccc2nc(-c3ccco3)c(-c3ccco3)nc2c1 | 18.0 | 15.2 | 17.3 | 24.4 | 99.1* | 13.7
CN1CCN(c2ccc(Cl)cc2NC(=O)CCN2C(=O)c3ccccc3C2=O)CC1 | 0.0 | 33.6 | 2.4 | 6.1 | 31.3 | 7.2
Cc1cc(=O)oc2cc(OCC3CC(c4ccc(N(C)C)cc4)=NO3)ccc12 (configuration not stated) | -1.0 | -7.9 | 51.9* | -24.8 | 28.7 | 4.4
COc1cc2c(cc1OC)CN(Cc1cccs1)CC2 | -1.0 | 73.8* | 39.9 | 0.4 | 25.9 | -16.0
COC(=O)[C@@]1(Cc2ccc(OC)cc2)[C@H]2c3cc(C(=O)N(C)C)[nH]c3C[C@H]2CN1C(=O)c1ccccc1 | -1.0 | 28.9 | -11.2 | 7.2 | 5.8 | nt
COc1cc(/C=C2/C(=O)c3cccc([N+](=O)[O-])c3C2=O)c(Br)cc1O | 6.0 | -7.7 | -27.8 | 11.6 | 88.2* | nt
CCCC(=O)NC(=S)Nc1ccc(C(C)=O)cc1 | -1.0 | -4.7 | -58.7 | -2.1 | 16.8 | 28.3
O=[N+]([O-])c1ccc(N/N=C/c2cccc(O)c2O)cc1 | nt | nt | nt | nt | nt | -9.0
CCn1c(-c2cc(Cl)ccc2OC)n[nH]c1=S | -4.0 | 3.0 | 41.9 | 24.6 | 59.3* | -9.2
COc1c2ccc(OCC/C(C)=C/C(=O)C=C(C)C)cc2nc2occc12 | nt | nt | nt | nt | nt | -21.2
COC(=O)C1=NNC(C(=O)c2ccco2)C1c1ccc(OC)cc1 (configuration not stated) | -2.0 | -5.6 | -41.6 | 0.5 | 1.0 | -24.3
O=C(N/N=C/c1ccc(F)cc1)c1cc(-c2ccc3c(c2)OCO3)n[nH]1 | nt | 8.1 | 4.2 | 1.4 | -9.1 | 11.2
O=C(c1ccco1)N1C(=O)c2cccc3c(S(=O)(=O)N4CCCC4)ccc1c23 | -10.0 | 3.6 | 78.2* | -1.5 | 61.1* | -6.1
O=C(O)Cn1cc(/C=c2/sc3nc4ccccc4n3c2=O)c2ccccc21 | 0.0 | -13.8 | -28.7 | -3.9 | 64.1* | -1.6
COc1cccc(Cn2c(=O)c3[nH]cnc3n(-c3ccccc3C)c2=O)c1 | nt | 8.5 | -3.7 | -1.0 | 18.8 | 16.3
COc1ccc(CC(=O)NCc2ccccc2)cc1 | nt | nt | nt | nt | nt | -19.4
Cc1cccc(NC(=O)Cn2cnc3ccccc3c2=O)c1C | 2.0 | 92.4* | -6.4 | 3.2 | 1.6 | nt
Cc1cc(N)ccc1N=Nc1c(C)n(C)n(-c2ccccc2)c1=O | 1.0 | -29.8 | -65.0 | -1.7 | 17.4 | nt
Cc1cc(C)c2nc(-c3ccccn3)cc(C(=O)Nc3ccc(S(=O)(=O)Nc4onc(C)c4C)cc3)c2c1 | 4.0 | 15.4 | -6.8 | 21.8 | 79.1* | nt
O=C(COC(=O)CCCc1c[nH]c2ccccc12)Nc1ccc2c(c1)OCO2 | -6.0 | -13.2 | -31.8 | -4.3 | 55.6* | nt
Cc1cc(S(=O)(=O)n2cnc3cc([N+](=O)[O-])ccc32)ccc1Cl | -4.0 | 2.1 | -7.7 | 10.5 | 34.1 | 7.8
C/C(=N\NC(N)=O)C1CC(Cc2ccccc2)C(=O)O1 (configuration not stated) | nt | nt | nt | nt | nt | 10.2
SMILES | Mcl-1 Bim block | 14-3-3 Bad PPI | Mcl1-Bid inh | eIF4E 4G PPI | Mcl1 Noxa PPI | Pf gametocyte
C/C(=N\NC(=O)c1ccccc1O)C1C(=O)c2ccccc2C1=O | -1.0 | 10.3 | -91.6 | 1.2 | 65.9* | -161.7
CC(=O)Nc1ccc(S(=O)(=O)NNC(=O)COc2cccc(C)c2)cc1 | -1.0 | -10.2 | -18.0 | 33.2*[fluorescence artefact?] | 23.8 | -13.2
CCOc1ccc(/C=N/NC(=O)c2nnn(-c3nonc3N)c2COc2ccc(F)cc2)cc1 | nt | 3.4 | -22.4 | 4.2 | 8.6 | 9.5
COC(=O)CNC(=O)c1cccc(-c2ccc(OC)cc2)c1 | 1.0 | -0.2 | -8.7 | -1.4 | -4.0 | -9.9
CCCCOc1ccc(/C=C/C(=O)NC2=Nc3ccccc3NC(C)=C2C(=O)OCC)cc1OC | -1.0 | -18.1 | -12.7 | -3.0 | 5.7 | 0.9
Cc1ccc(OCC(=O)O/N=C(\N)c2ccccn2)cc1 | 0.0 | -4.9 | -27.7 | 3.7 | 9.9 | nt
